The values below come from PubChem BioAssay (NCATS).

Assay [1] in a line: HEK293 24hr Apoptosis Induction qHTS against the NCATS CANVASS Library (AID 1347359). In short, it runs like this: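 HEK293 cells (500/well, DMEM + 10% FBS) were exposed to compounds in an 11-point series for 24 hours at 37 degrees C, then caspase-3/7 activity was read by Caspase-Glo DEVD luciferase luminescence after 15 min.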
Assay [2] is described as follows: HEK293 12hr Apoptosis Induction qHTS against the NCATS CANVASS Library (AID 1347361). In short, it runs like this:
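Cells are seeded, dosed with an 11-point compound series and incubated 12 hours. Caspase-3/7 activity is detected by luminescent DEVD-substrate reagent after 15 minutes at room temperature.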
(In general: Quantitative high-throughput screening tests each substance at several concentrations.)

In assay [3] the target is Luciferin 4-monooxygenase (Photinus pyralis) (UniProt P08659). Description: Firefly luciferase counterscreen qHTS: Assay Interference Panel against the NCATS CANVASS Library (AID 1347363). The method in brief:
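Purified P. pyralis luciferase was added to compounds (11-point series) preincubated 15 min at room temperature with substrate containing 0.013 mM D-luciferin and 0.013 mM ATP; luminescence was read after 5 min.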
For orientation: The purpose of a counterscreen is to sort out artefacts and off-target activity.

Assay [4] in a line: KB-8-5-11 Cancer Cell Toxicity qHTS against the NCATS CANVASS Library (AID 1347364). In short, it runs like this: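 Viability read as CellTiter-Glo luminescence after 72 h at 37 °C, 5% CO2. 11-point compound series on 500 KB-8-5-11 cells/well in DMEM/10% FBS. Follow-up plating included 1 uM tariquidar in the medium.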
Assay [5] in a line: KB-3-1 Cancer Cell Toxicity qHTS against the NCATS CANVASS Library (AID 1347366). In short, it runs like this:
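Luminescence from CellTiter-Glo (10 min, room temperature) measured KB-3-1 viability after 72 hr compound exposure at 37C. Cells were seeded at 500/well and tested in an 11-point series.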

The nature of assay [6]: qHTS for ATAD5 Agonist screened against the NCATS CANVASS Library (AID 1347367). In short, it runs like this:
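HEK293T-ATAD5 luc reporter; 2000 cells/well; 5hr settle; cpd 11-pt qHTS; 16hr 37C 5% CO2 dark; viability by CellTiter-Fluor (AFC fluorescence); then luciferase luminescence, 30min RT.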

The nature of assay [7]: G06 Cancer Cell Toxicity qHTS against the NCATS CANVASS Library (AID 1347368). The method in brief: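 Viability measured by CellTiterGlo ATP luminescence after 72 hr at 37C, 5% CO2. Canine G06 glioma cells plated at 500/well. Compounds tested as 11-point qHTS titrations.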
Assay [8] in a line: MCF7 Cancer Cell Toxicity qHTS against the NCATS CANVASS Library (AID 1347369). The method in brief:
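Cells seeded at 500/well, then compound pinned. Plates incubated 72 hr at 37C, 5% CO2. CellTiterGlo added; luminescence read.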

Assay [9] is described as follows: qHTS for ATAD5 Antagonist screened against the NCATS CANVASS Library (AID 1347370). The method in brief: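 Compounds (11-point) co-dosed with 10 µM 5-FUrd for 16 h at 37 °C onto HEK293T-ATAD5 luciferase reporter cells. Viability measured by CellTiter-Fluor fluorescence, then ATAD5 reporter signal by luminescence.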
Assay [10] deals with Nuclear receptor subfamily 1 group I member 3 (Homo sapiens) (UniProt Q14994). Description: qHTS for Constitutive Androstane Receptor (CAR) Antagonist screened against the NCATS CANVASS Library (AID 1347372). In short, it runs like this:
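Cells were seeded and left 4hr to attach, then received compound at 11 concentrations and 50 nM CITCO. Following 24hr incubation, fluorescence viability and luciferase luminescence were read sequentially.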

For assay [11] the target is unchanged. Description: qHTS for Constitutive Androstane Receptor (CAR) Agonist screened against the NCATS CANVASS Library (AID 1347373). The method in brief: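 Agonist mode with 1.5uM PK11195 present: compounds for 24hr on HepG2-hCAR-CYP2B6 cells. CellTiter-Fluor fluorescence (ex 405, em 540 nm) gives viability; ONE-Glo luminescence reports CAR activation.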
Assay [12] can be described thus: qHTS for Hypoxia signaling pathway (HIF-1) agonists against the NCATS CANVASS Library (AID 1347375). The method in brief: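 Beta-lactamase reporter under HRE control in ME-180 cells; compounds (11-point qHTS series) added after 5 hrs plating, then 17 hrs at 37C. FRET substrate read after 2 hr; same-well CellTiter-Glo luminescence gave viability and normalization.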

Assay [13] is described as follows: 10-beta competent E. coli microbial cell viability qHTS against the NCATS CANVASS Library (AID 1347376). The method in brief:
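Read-out: BacTiter-Glo ATP luminescence, taken 20 min after reagent addition. Beforehand, 10-beta competent E. coli at 0.2 OD had been incubated overnight at 37C with compounds at 11 concentrations.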

The nature of assay [14]: qHTS for H2AX Agonists against the NCATS CANVASS Library (AID 1347378). The method in brief: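 CHO-K1, 1000 cells/well, o/n 37C; cpd several conc, 3 hr 37C, 0.76% DMSO; lyse 30 min RT; cryptate anti-pH2AX(S139) + d2 anti-H2AX, 24 hr RT; HTRF 665/620.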
The nature of assay [15]: Inflammasome Signaling qHTS Counterscreen: IL-1-beta AlphaLISA counterscreen against the NCATS CANVASS Library (AID 1347381). The method in brief: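 Purified IL-1-beta (4 pg/well) + compound, 11-pt conc. series; acceptor beads 6 ug/mL + biotin-Ab 0.6 nM final, 1 h RT; SA-donor 24 ug/ml final, 30 min dark RT; read ex 680/em 615.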
Assay [16] can be described thus: Cytotoxicity qHTS for assessment of Hepg2 cells membrane integrity screened against the NCATS CANVASS Library (AID 1347387). The method in brief: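 Membrane damage quantified as fluorescent LDH-release signal (ex 560, em 590 nm) in HepG2 cells treated 5 hr at 37C. qHTS format, 11 concentrations spanning 0.59 nM - 46 uM final, cells plated at 2000 per well the night before.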

Assay [17] can be described thus: qHTS assay for small molecule disruptors of mitochondrial membrane potential screened against the NCATS CANVASS Library (AID 1347389). In short, it runs like this: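 Mitochondrial membrane potential in HepG2: 1 h compound treatment (11-point concentration series), 30 min m-MPI dye at 37C, then dual fluorescence of J-aggregates (ex 540/em 590) and monomers (ex 490/em 535); lower red/green ratio indicates depolarization.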

The nature of assay [18]: Secretion counterscreen for inhibitors of the SERCaMP assay screened against the NCATS CANVASS Library (AID 1347390). In short, it runs like this: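 SH-SY5Y-GLuc STOP cells; 4 h attach; cpds 0.001 - 77 uM (qHTS, 11 pts), 20 h 37C/5% CO2; coelenterazine in glow buffer; luminescence, 5 s exposure.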
Assay [19] in a line: qHTS for activators of dead-cell proteases activity screened against the NCATS CANVASS Library (AID 1347392). The method in brief:
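Cytotoxicity in HepG2 cells was assessed by released protease cleaving AAF-aminoluciferin, with luminescence as signal. Exposure lasted 5 h at 37C across an 11-point series.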

Assay [20] is described as follows: qHTS for inhibitors of Wild type Zika virus screened against the NCATS CANVASS Library (AID 1347396). In short, it runs like this: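 Vero 766 cells, 1000/well, o/n attach; cpds pin-transferred (11-pt qHTS); WT Zika added; 72 h, 37C, 5% CO2; CellTiter Glo lumi. Uninfected + vehicle = 100% inhibition.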
Assay [21] in a line: qHTS for inhibitors of Rabies Virus screened against the NCATS CANVASS Library (AID 1347402; calls by dose curve).
Assay [22] can be described thus: Primary qHTS for small molecule stabilizers of the endoplasmic reticulum resident proteome: Secreted ER Calcium Modulated Protein (SERCaMP) assay (AID 1508630). In short, it runs like this: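 The SH-SY5Y reporter protocol was run at 3 concentrations up to 38.3 uM (primary) or 11 concentrations (follow-up): 16 h compound, 100 nM thapsigargin for 4 h, then extracellular luciferase luminescence.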

Assay [23] can be described thus: Primary qHTS for inhibitors of nuclear receptor binding SET domain protein 2 (NSD2) in an isogenic RCH-ACV NSD2 p.E1099K mutant (9B) (AID 1645876).
Assay [24] is described as follows: Primary qHTS for inhibitors of nuclear receptor binding SET domain protein 2 (NSD2) in an RCH-ACV wild type WT cells (2C) (AID 1645877).

Each structure is given as a SMILES string. Inconclusive results are not listed. The source made the active and inactive calls. Unless noted, calls come from the whole dose curve; as a rule, active = well fitted curve in the direction sought with a large enough effect; inconclusive = small, poorly fitted or top-dose-only effect, or another doubt; inactive = no such curve, though single readings can be large; an effect the other way counts as inactive or inconclusive.

Nuclear receptor subfamily 1 group I member 3 (Homo sapiens), sequence (Q14994 whole entry, looked up): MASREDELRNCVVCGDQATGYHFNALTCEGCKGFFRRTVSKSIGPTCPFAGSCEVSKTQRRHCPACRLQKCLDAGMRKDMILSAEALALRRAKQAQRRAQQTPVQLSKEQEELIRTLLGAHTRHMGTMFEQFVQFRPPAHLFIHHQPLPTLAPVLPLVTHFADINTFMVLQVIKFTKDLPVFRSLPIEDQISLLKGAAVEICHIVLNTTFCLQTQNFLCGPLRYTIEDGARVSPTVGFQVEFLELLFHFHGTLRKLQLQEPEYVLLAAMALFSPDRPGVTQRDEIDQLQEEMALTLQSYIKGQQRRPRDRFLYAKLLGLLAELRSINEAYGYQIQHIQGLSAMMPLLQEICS
Luciferin 4-monooxygenase (Photinus pyralis), sequence (P08659 whole entry, looked up): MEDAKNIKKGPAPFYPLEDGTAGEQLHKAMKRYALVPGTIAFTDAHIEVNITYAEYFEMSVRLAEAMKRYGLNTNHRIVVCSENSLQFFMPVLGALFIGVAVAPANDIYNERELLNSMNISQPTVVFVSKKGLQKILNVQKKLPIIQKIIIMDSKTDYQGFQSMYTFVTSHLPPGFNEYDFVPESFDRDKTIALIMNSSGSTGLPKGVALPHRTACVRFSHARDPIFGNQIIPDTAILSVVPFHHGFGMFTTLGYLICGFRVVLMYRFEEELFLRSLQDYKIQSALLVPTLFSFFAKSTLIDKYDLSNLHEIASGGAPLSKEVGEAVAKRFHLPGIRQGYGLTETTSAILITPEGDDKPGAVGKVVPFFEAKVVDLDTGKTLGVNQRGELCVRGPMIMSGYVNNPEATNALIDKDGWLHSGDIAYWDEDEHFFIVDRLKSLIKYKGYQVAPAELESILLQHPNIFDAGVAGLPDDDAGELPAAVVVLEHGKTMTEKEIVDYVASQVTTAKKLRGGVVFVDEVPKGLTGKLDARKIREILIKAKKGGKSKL

Consider `COc1ccc2c(c1)[nH]c1c(C)nccc12`, for which the Potency result in assay [1], in [2], in [6], in [10], in [12] and in assay [14] was “inactive” throughout. Further, the Potency result in assay [17], in assay [19], in assay [20] and in assay [22] was “inactive” throughout. Moreover, the outcome in assay [3], in assay [11], in assay [13], in assay [15], in assay [16] and in [21] was inactive. Further, the Potency in assay [4] was 38.2 µM (active); in assay [5], 42.9 µM (active); in assay [7], 24.1 µM (active); in [8], 34 µM (active); in assay [9], 2.41 µM (active); in assay [18], 62.7 µM (active). The Potency in assay [23] is 16.4 µM (active); in [24], 8.2 µM (active).
